Most compounds without a hit are left out; they make up all but 11% or so of the library.
HEK293 tox: cytotoxic compounds in HEK 293 cells. Potency, µM (top dose mostly 115 µM), inactives show at the top dose activity change, negative = cytotoxicity, hits mostly inhibitors. AID 1345083. HEK 293 viability, ATP luminescence (CellTiter-Glo), 48-72 h. 94,000 compounds, 6.6% hits; further: nearly all actives have a fitted effect of over 60% in size
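qHTS cytotoxicity; HEK 293, 250 cells/well; compound pinned; 48 or 72 hr, 37 degree Celsius, 5% CO2, 95% humidity; CellTiter-Glo, 10 min RT; luminescence (ATP).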
hNpr1 antagonist: antagonists of human natriuretic peptide receptor Npr1; P16066; HEK293 hNpr1 GloSensor cGMP, ANP-stimulated luminescence; 76,000 compounds, 1.6% hits; Potency, µM (highest dose often 46.3 µM), for the others: top-dose activity change, negative = inhibition, usual class: inhibitors; calls by dose curve; further: nearly all actives have a fitted effect of over 60% in size
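HEK293 cells stably expressing human Npr1 and cGMP GloSensor pGS-40F, loaded 2 h with 2% GloSensor reagent, given compound 30 min at room temperature. Luminescence read before and 20 min after 0.1 nM hNppA.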
FLuc inh: inhibitors of firefly (Photinus pyralis) luciferase. P08659. purified P. pyralis luciferase, luminescence, biochemical. Potency, µM (top dose mostly 115 µM), actives largely listed as inhibitors. 76,000 compounds, 2.5% hits. AID 1347043; further: nearly all actives have a fitted effect of over 65% in size
Target sequence (P08659 whole entry, looked up): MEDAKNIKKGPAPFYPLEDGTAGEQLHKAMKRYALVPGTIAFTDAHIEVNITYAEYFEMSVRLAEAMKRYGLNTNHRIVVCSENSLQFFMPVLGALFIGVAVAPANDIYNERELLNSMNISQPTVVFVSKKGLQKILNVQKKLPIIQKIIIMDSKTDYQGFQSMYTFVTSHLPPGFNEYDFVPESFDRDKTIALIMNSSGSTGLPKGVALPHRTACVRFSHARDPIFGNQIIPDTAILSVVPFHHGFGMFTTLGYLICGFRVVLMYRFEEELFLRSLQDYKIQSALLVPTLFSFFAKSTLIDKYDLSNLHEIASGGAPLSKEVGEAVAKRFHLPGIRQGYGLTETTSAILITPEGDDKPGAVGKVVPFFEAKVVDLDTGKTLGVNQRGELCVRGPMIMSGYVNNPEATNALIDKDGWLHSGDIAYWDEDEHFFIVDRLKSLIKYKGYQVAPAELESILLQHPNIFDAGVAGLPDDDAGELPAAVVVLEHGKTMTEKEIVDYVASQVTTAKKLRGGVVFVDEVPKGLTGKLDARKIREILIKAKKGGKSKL
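Biochemical qHTS: compound (6-point titration) added to 10uM D-luciferin plus 10uM ATP in Tris acetate pH 7.5 buffer with Mg, Tween-20 and BSA, then purified enzyme at 10nM; light output imaged.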
3T3 cytotox: NIH 3T3 cell cytotoxicity; NIH 3T3 viability, CellTiter-Glo ATP luminescence, 48-72 h; Potency, µM (titrated, usually from 96.7 µM), for inactives: at the top dose activity change, negative = cytotoxicity, usual class: inhibitors; 94,000 compounds, 4.3% hits; further: nearly all actives have a fitted effect of over 55% in size
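Cells were seeded at 400 per well, treated with pin-transferred compound, and kept 48 or 72 hr at 37 °C before CellTiter-Glo addition and luminescence imaging of cellular ATP.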
Numbers without * were called inactive; i = inactive; ? = inconclusive; . = no result shown; ! = a repeat was not active; [ ] = dose if it differs, or a comment. Unless noted, the call rests on the fitted dose curve; in most records, active means well fitted curve in the direction sought with a large enough effect; inconclusive means small, poorly fitted or top-dose-only effect, or another doubt; inactive means no such curve, though single readings can be large; an effect the other way counts as inactive or inconclusive. On the % scale 0 is the no-effect control and ±100 the full control effect; potency means the concentration at half of the fitted maximal effect.

SMILES	HEK293 tox	hNpr1 antagonist	FLuc inh	3T3 cytotox
O=C(NCCCc1ccccc1)C1CCCCN1Cc1ccc(-c2ccsc2)cc1 (stereo not drawn)	?	.	.	35.5µM*
Cc1ccsc1C(=O)N1CCC(Cc2nc(C3CCOCC3)no2)CC1	-13.5%	-15.5%	i	-22.2%
CCN1c2cc(C(=O)Nc3cccc(OC)c3)ccc2C(=O)N2CCCCC21 (stereo not drawn)	44.7µM*	-13.5%	i	?
Cc1ccc(Nc2ccnc(N3CCC(C(=O)N4CCN(c5ncccn5)CC4)CC3)n2)cc1	17.8µM*	.	.	35.5µM*
CCCCN(C)C(=O)CCC1CCN(c2cc(NC3CC3)ncn2)CC1	31.6µM*	17.8µM*	i	?
COc1ccc(-c2ccc3ncc(Nc4cccc(F)c4)n3n2)cn1	63.1µM*	-16.5%[70.6 µM]	?	?
COC(=O)C(=O)N1CC[C@H]2NC(=O)N(c3ccc(C(C)C)cc3)C(=O)[C@H]21	4.5%[172 µM]	-4.0%[70.6 µM]	i	i
COc1ncc(-c2ccnc(-c3nnc(C)n3CCc3ccccc3)c2)cn1	-4.5%[172 µM]	5.5%[70.6 µM]	i	100µM*
Cc1nn2c(c1-c1ccccc1OCc1ccccc1)N(Cc1cccc(O)c1)CCC2	28.2µM*	?	i	25.1µM*
CN1Cc2c(cc(N3CCOCC3)nc2-c2cccc(C(F)(F)F)c2)C1=O	-40.3%[172 µM]	-17.4%[70.6 µM]	i	5.62µM*
CC(C)c1ccc(C(=O)NCc2ccnc3[nH]ccc23)cc1	?	-3.0%[70.6 µM]	25.1µM*	?
CN(C)c1ccc(-n2cnc3cccnc32)cc1	?	14.6%[70.6 µM]	35.5µM*	?
COc1ncccc1-c1cc2c(ccn2CC2CCN(C)CC2)c(N2CCOCC2)n1	89.1µM*	-12.7%[70.6 µM]	i	44.7µM*
COc1ccc(-c2ccnc(N[C@H]3CO[C@H]4[C@@H]3OC[C@@H]4NS(=O)(=O)c3ccc4ccccc4c3)n2)cc1	22.4µM*	?	i	?
Cc1cc(CNC(=O)[C@@H]2CCC[C@@H](NCc3cccc(Cl)c3)CN(C)C(=O)C2)no1	0.3%[172 µM]	-4.0%[70.6 µM]	i	3.4%[174 µM]
CN1C(=O)[C@@H]2C[C@@H](CN2C(=O)Nc2ccccc2)Oc2ccccc21	i	-0.1%[70.6 µM]	i	i
O=C(NCCCc1ccccc1)C1CCCN(Cc2cccc(-c3ccsc3)c2)C1 (stereo not drawn)	39.8µM*	.	.	35.5µM*
Cc1cccc(NC(=O)N2CCc3c(C(=O)N(C)Cc4ccco4)cccc32)c1	?	-19.0%	?	?
O=C(c1ccc(C(F)(F)F)cc1)N1CC2CC(C1)[C@H]1CCCC(=O)N1C2 (stereo partly drawn)	9.2%	-1.3%	i	i
COCCN(C)C[C@@H]1CN(C(=O)c2cnc(SC)nc2)C[C@@H]1CO	-7.3%	7.7%	i	4.9%
COc1ccc(-n2nc(C3CCN(Cc4ccc(F)cc4)CC3)[nH]c2=O)cc1	17.8µM*!	-22.1%	i	?
O=C(Nc1cccc(Br)c1)N1CCC2(CC1)SCC(=O)N2Cc1ccco1	28.2µM*	?	?	15.8µM*
CN(C)C[C@@H]1CN(C2CCOCC2)C[C@H]1NC(=O)c1ccc(F)c(Cl)c1	79.4µM*	-9.6%	i	?
COc1ccc([C@H]2C[C@@H](O)[C@@H](O)[C@@H]2NCc2cn(C)c3ccccc23)cc1	?	-23.7%[70.6 µM]	i	89.1µM*
O=C(c1cc2sccc2[nH]1)N1CCCn2nc(C(O)CO)cc2C1 (stereo not drawn)	i	5.4%	i	-1.5%
SMILES	HEK293 tox	hNpr1 antagonist	FLuc inh	3T3 cytotox
CCn1cc(CN(C)C(=O)c2ccc3c(c2)C(O)CCCCCN3C)c(C)n1 (stereo not drawn)	?	?	i	?
O=C(Cc1ccccc1F)N1CCN(c2cc(-c3ccc(Cl)cc3)[nH]n2)CC1	-6.7%	0.0%	i	-13.9%
CN(C)CCN(C)[C@@H]1[C@H](O)[C@H](CO)O[C@@H]1CNC(=O)Nc1ccccc1	i	-0.8%	i	1.2%
CC(=O)NCc1nnc2n1C(C(=O)NCc1cccc(Cl)c1)CC2 (stereo not drawn)	2.9%[172 µM]	.	.	-8.5%[138 µM]
c1cc(-c2cc3c(ccn3Cc3ccncc3)c(N3CCOCC3)n2)c2[nH]ncc2c1	89.1µM*	-13.4%[70.6 µM]	i	?
COC(CNc1nc(-c2ccccn2)nc2c1c(C)nn2C)c1cccs1 (stereo not drawn)	31.6µM*	0.9%	i	25.1µM*
Oc1cccc(Nc2cnc3ccc(-c4ccc(F)cc4)nn23)c1	?	-17.7%[70.6 µM]	20µM*	?
O=C(NCCCc1ccccc1)c1n[nH]c2c1CN(C(=O)c1ccc3c(c1)OCO3)CC2	?	.	.	35.5µM*
COc1ccc(CCN2C(=O)O[C@@H]3CN(c4nc(OC)cc(OC)n4)C[C@@H]32)cc1	-7.7%	-14.0%	i	?
CCOc1ccc(CN2CC(Oc3ccccc3C(=O)NCc3ccccc3)C2)cc1	20µM*	.	.	?
CC(C)(C)C(=O)N1CCC2(CC1)CCN(Cc1cccs1)c1ccccc1O2	35.5µM*	-26.9%	i	?
COCc1nc(C2CCCN(C(=O)NCc3ccccc3)C2)no1 (stereo not drawn)	1.6%	-2.3%	i	-11.9%
O=C(CN1C(=O)NC(c2ccc(Cl)cc2)C2=C1COC2=O)Nc1cc(F)cc(F)c1 (stereo not drawn)	25.1µM*	-28.6%	i	25.1µM*
COCC(=O)N[C@@H]1CN(Cc2ccncc2)C[C@H]1CN(C)C	?	14.7%	i	-7.3%
CN1Cc2ccc(NCc3ccccc3)nc2C(C)(C(=O)NCc2ccc3c(c2)OCO3)C1 (stereo not drawn)	?	-28.4%	i	?
COc1ccc(CN2CC[C@H](c3nc4ccc(OC)cc4[nH]3)C2)cc1	?	-3.8%[70.6 µM]	?	?
COc1cccc(-c2ccnc(-c3nnc(C)n3Cc3ccccc3)c2)c1	?	-1.8%[70.6 µM]	i	79.4µM*
Cn1cc(Cl)cc1C(=O)N[C@H](C1CCNCC1)C1CC(O)C1 (stereo partly drawn)	-0.4%	1.9%	i	-11.2%
Cc1cccc(OCC(=O)N2CCC(n3cc(-c4nc(-c5ccccc5)no4)nn3)C2)c1 (stereo not drawn)	10µM*	-1.8%	?	12.6µM*
CCN1c2cc(C(=O)Nc3cccc(OC)c3)ccc2C(=O)N2CCCC21 (stereo not drawn)	?	5.0%	i	-27.8%
COc1ccc(-n2nc(C3CCCN(Cc4cccc5ccccc45)C3)[nH]c2=O)cc1 (stereo not drawn)	?	0.0%	i	?
O=C1CCN(CC(O)Cc2ccccc2)c2ccc(F)cc2CN1Cc1ccccc1 (stereo not drawn)	31.6µM*	.	.	?
COc1ccc(CN2C[C@H]3CN(Cc4ccc(S(C)(=O)=O)cc4)CCN3C2=O)cc1	?	?	i	-23.3%[138 µM]
O=C(NCc1ccc(F)cc1)C1CCCN(c2nc3ncccc3o2)C1 (stereo not drawn)	-6.6%	0.0%	i	i
O=C1CCN(S(=O)(=O)c2ccccc2)CCCC(C(=O)NCc2ccccc2)CCN1 (stereo not drawn)	-5.9%	0.4%	i	-13.9%
Cc1ccc(C2Cn3nnc(C(=O)N4CCC(C(=O)NCc5cc(F)ccc5F)CC4)c3CO2)cc1 (stereo not drawn)	-21.3%	-2.3%	35.5µM*	-13.1%
